MARV entry inh: Marburg virus entry inhibition. AID 540276. Marburg virus pseudotyped entry inhibition, cell reporter. hit rate 1.8% among 300,000. Potency, µM (highest dose often 37.8 µM), without a hit: at the highest dose activity change, negative = inhibition, hits mostly inhibitors; calls by dose curve; tested in HEK293 cells; also: potency is read from the fitted curve at half-maximal effect; % is scaled to controls: 0 for no effect and ±100 for the full control effect
LASV entry inh: Lassa virus entry inhibition. hit rate 1.2% among 300,000. Potency, µM (top dose mostly 37.9 µM), inactives show at the highest dose activity change, negative = inhibition, usual class: inhibitors. Lassa virus pseudotype entry inhibition, cell reporter; calls by dose curve; tested in HEK293 cells; also: potency is read from the fitted curve at half-maximal effect; % is scaled to controls: 0 for no effect and ±100 for the full control effect; nearly all actives have a fitted effect of over 50% in size
CHX counter: counter-screen for Shiga toxin inhibitors: cycloheximide protein synthesis inhibition. max response, %. hit rate 12% among 300,000. AID 2314. cell reporter, cycloheximide protein synthesis inhibition counterscreen; in the data active = max response mostly above about 13%, no sharp cut-off; inactive = mostly below about 14%; also: read at 38.3 µM for the half of the compounds with a filed dose; 0% is about no effect
Shiga inhibitor: inhibitors of Shiga toxin in Vero cells; inhibition, % at 38.7 µM; hit rate 9.2% among 290,000; Vero cells, Shiga toxin protein synthesis inhibition reporter; in the data active = inhibition mostly above about 28%, no sharp cut-off; inactive = mostly below about 43%; also: 0% is about no effect
AMA1 RON2 block: inhibitors of Plasmodium falciparum AMA1-RON2 interaction; AID 720542; AlphaScreen AMA1-biotinylated RON2 peptide binding; Potency, µM (doses to about 58.2 µM), for the others: at the highest dose activity change, negative = inhibition, actives largely listed as inhibitors; hit rate 0.2% among 360,000; active = well fitted inhibition curve with a large enough effect; inconclusive = small, poorly fitted or top-dose-only effect; inactive = no such curve, though single readings can be large or run the other way;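 also: potency is read from the fitted curve at half-maximal effect; 0% = vehicle wells and -100% = peptide control; nearly all actives have a fitted effect of over 45% in size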
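AMA1 (3D7) with his tag at 25 nM final met compounds first, then biotinylated RON2 peptide at 25 nM; detection used donor plus acceptor beads, 10 µg/mL apiece, read by AlphaScreen after 30 min at room temperature.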
Numbers without * were called inactive; ? = inconclusive; . = no result given; [ ] = dose if it differs, or a comment. The entries come from a sample that favours hits as a whole.

SMILES | MARV entry inh | LASV entry inh | CHX counter | Shiga inhibitor | AMA1 RON2 block
S=C(Nc1ccc2cn[nH]c2c1)Nc1ccc(Cl)cc1Cl | . | . | 18* | 47 | 41%
N/C(=N\OC(=O)CCC1CCCC1)c1ccc(Cl)cc1 | . | . | 9 | 17 | 6%
CCNC(=O)NC(=O)C(C)Sc1ccc2c(c1)OCCO2 (centres undefined) | -1% | -18% | -2 | -10 | 2%
O=C(CC(Nc1ccccc1)c1ccccc1)C1CC1 (centres undefined) | 0% | 2% | -3 | -13 | -11%
CN1OC[C@@H]2CN(Cc3cc(Cl)cc(Cl)c3)[C@H](c3cccc(-c4ccccc4)c3)C[C@@H]21 | . | . | . | . | -16%
O=C(CN(Cc1ccccc1Cl)S(=O)(=O)c1ccc(Cl)cc1)N/N=C/c1ccc(C(=O)O)cc1 | . | . | 7 | -6 | 2%
O=C1OC(c2ccc(Cl)cc2)/C(=C(/O)c2ccccc2)C1=O (centres undefined) | 6% | 7% | 37* | 65* | 17%
O=C1NCCN1c1ccccc1 | 18% | ? | . | . | 22%
O=C(O)c1ccc(C2CCCCC2)cn1 | 16% | 27% | 9 | -10 | 13µM*
O=c1c2cc(Br)ccc2nc2n1CCCCC2 | ? | 8% | 29* | 55 | 39%
O=C(/C=C/c1ccc2c(c1)OCO2)Nc1nncs1 | . | . | 30* | 45* | -4%
Clc1ccc(CSc2ncn[nH]2)cc1 | 1% | 13% | 14 | 45 | -14%
Cc1ccc(NC(=O)CSc2ncccn2)cc1F | . | . | 46* | 64* | -4%
O=C(NCCc1ccccc1)C1=CCN(S(=O)(=O)c2ccccc2)CC1 | . | . | 30* | 35 | 0%
Cc1ccc(/C=c2/sc3n(c2=O)CCCN=3)o1 | ? | 18% | 35* | 60* | -7%
COc1ccc(/C=C/c2ccc3cccc(O)c3n2)cc1Br | . | . | 48* | 115* | 119%
Cc1ccc(-c2nc3ccccc3[nH]2)cn1 | -1%[46.1 µM] | 0%[46.1 µM] | 22* | 32* | 9%
CC(C)(C)c1ccc(COC(=O)Nc2ccc(F)cc2)cc1 | ? | 13% | 19* | 35* | 0%
Cc1ccccc1-n1ncc2c(SCC(=O)NC3CCCC3)ncnc21 | ? | . | 32 | 71* | 10%
CN(CCC#N)C(=S)Nc1ccc(Oc2ccccc2)cc1 | 1% | -18% | -2 | -14 | 1%
O=C(Nc1nc(-c2ccc3c(c2)OCO3)cs1)C1COc2ccccc2O1 (centres undefined) | . | . | 16* | -21 | -12%
CN(Cc1ccccc1)C(=O)c1cc2ccccc2o1 | -2% | 14% | 12 | 8 | 3%
O=C(c1ccc(Cl)cc1)N(c1ccccn1)C1CCCCC1 | 9%[46.1 µM] | -2% | 0 | -10 | 1%
CC(Sc1ccc(S(=O)(=O)N2CCCCC2)cn1)C(N)=O (centres undefined) | . | . | . | . | 1%
CCOc1ccccc1C(=O)NC(C)CCc1ccccc1 (centres undefined) | . | . | . | . | -2%
SMILES | MARV entry inh | LASV entry inh | CHX counter | Shiga inhibitor | AMA1 RON2 block
CCOc1ccc(C(=O)Nc2ccc(C(=O)N3CCOCC3)cc2)c(OCC)c1 | -18% | 1% | -2 | -24 | 12%
CCNC(=O)Nc1nc2ccccc2s1 | ? | -14%[46.1 µM] | 44* | 60* | 0%
CC(C)(C)C1CCc2c(sc(NC(=O)c3cccs3)c2C(N)=O)C1 (centres undefined) | 14% | -21% | 32* | 63* | -11%
CC(C)Oc1ccc(CNC(=O)C(C)n2ccc3cc(S(=O)(=O)N4CCCCCC4)ccc32)cc1 (centres undefined) | . | -22%[46.1 µM] | . | . | .
CC(=O)c1ccc(NC(=O)CN(c2c(C)cccc2C)S(C)(=O)=O)cc1 | . | . | 23* | 99* | -3%
CC[C@]12c3[nH]c4cc(CCC(=O)N(C)C)ccc4c3CCN1C(=O)[C@@H](CC(=O)NCc1ccco1)C[C@@H]2C(=O)N1CCN(C(=O)C2CC2)CC1 | . | . | . | . | 0%
CCc1cccc(NC(=O)CN(C)S(=O)(=O)c2cccs2)c1 | 9% | 17% | 24* | 71* | 6%
COC(=O)c1[nH]c2cccc(Cl)c2c1NC(=O)CN(C)C1CCCCC1 | 11µM* | -2% | -11 | -12 | -4%
COc1ccc(CN2CC[C@@H]3CN(C(C)=O)[C@H](c4ccccc4Br)C[C@@H]32)cc1 | . | . | . | . | 8%
COc1ccc(C2=Nc3ccccc3N(C(=O)c3ccncc3)C2C(=O)NC(C)(C)C)cc1 (centres undefined) | . | . | . | . | 6%
O=C(NCC1CCCO1)Nc1ccc(Cl)cc1 (centres undefined) | 6% | 16% | 44* | 74* | 2%
Cc1oc2c(c1C(=O)O)C(=O)c1ccccc1C2=O | . | . | 13 | 45 | 0%
CCOc1cc(/C=N\NC(=O)c2ccc(NC(=O)C(C)(C)C)cc2)ccc1OC(=O)c1cccc(C)c1 | 2.6µM* | 6.5µM* | -1 | -20 | 7%
COc1cc(CN2CCCC(C(=O)c3sccc3C)C2)cc(OC)c1O (centres undefined) | . | . | 0 | -15 | -7%
COc1ccccc1CNc1ccc(C(=O)O)cc1 | 1% | ? | -1 | -8 | 12%
O=C(/C=C/c1ccc(Cl)cc1)N(Cc1ccccc1)c1ccccn1 | -23%[46.1 µM] | ? | 21* | 107* | -25%
CCS(=O)(=O)Nc1cccc(C2=NN(S(C)(=O)=O)C(c3cccs3)C2)c1 (centres undefined) | . | . | -5 | 5 | 0%
COc1ccccc1OCCCn1cc(C#N)c2ccccc21 | ? | 11% | 27* | 34* | 16%
CNC(=S)N/N=C/c1c(Cl)cccc1Cl | -2% | 7% | -2 | -4 | 63%
Cc1ccc(-c2nnc(-c3ccncc3)n2-c2ccc(C)cc2)cc1 | 9% | 9% | 20* | 53* | -4%
CCOC(=O)c1[nH]c(C)c(C(=O)Nc2ccccc2F)c1C | 1% | ? | 25* | 60* | 4%
O=C(CCSc1ccc(Cl)c(Cl)c1)NC12CC3CC(CC(C3)C1)C2 | ? | -2% | 27* | 77 | 27%
COc1ccc(NC(=O)Cn2c(SCc3ccc(C)cc3)nc3cccnc32)c(OC)c1 | . | -3%[46.1 µM] | . | . | .
CN(c1ccccc1)c1nc(N)c([N+](=O)[O-])c(Nc2ccccc2F)n1 | . | . | 19* | 11 | -13%
Cc1cc(C(=O)NN=C(Cc2ccccc2)Cc2ccccc2)c(C)o1 | 15% | 1% | 29* | 84* | 27%
Cc1cc(C)cc(CC(=O)N2CCC2(C)C(=O)NS(=O)(=O)c2cc(C)ccc2F)c1 (centres undefined) | . | . | . | . | -13%
COC(=O)C1=C(C)N(Cc2ccco2)C(=O)NC1c1ccco1 (centres undefined) | 0%[14.2 µM] | . | . | . | .
O=C(CC1C(=O)NCCN1Cc1ccccn1)NCCc1ccccc1F (centres undefined) | 14% | 19% | 15 | 36* | 0%
O=c1c2cc([N+](=O)[O-])ccc2nc2n1CCCC2 | ? | ? | -1 | -5 | -4%
Cc1cccc2nc3c(nc12)CCCC3 | . | . | -2 | -15 | -8%
